Drawing on article PMC7862700, “An all-to-all approach to the identification of sequence-specific readers for epigenetic DNA modifications on cytosine”, this text covers binding signal for 1 sequence.

Common to all, as to assay: DAPPL (digital affinity profiling via proximity ligation, sequencing); 10 mM Tris-HCl pH 7.5, 50 mM NaCl, 1 mM DTT, 4% glycerol, room temperature, 30 min; GST-TFs on glutathione beads, 16-mer random dsDNA library, 0.1% formaldehyde crosslink after washing; high values mean tight binding
Experiment [1] deals with T1, FEV (Homo sapiens, UniProt Q99581 1-238).
T1 sequence: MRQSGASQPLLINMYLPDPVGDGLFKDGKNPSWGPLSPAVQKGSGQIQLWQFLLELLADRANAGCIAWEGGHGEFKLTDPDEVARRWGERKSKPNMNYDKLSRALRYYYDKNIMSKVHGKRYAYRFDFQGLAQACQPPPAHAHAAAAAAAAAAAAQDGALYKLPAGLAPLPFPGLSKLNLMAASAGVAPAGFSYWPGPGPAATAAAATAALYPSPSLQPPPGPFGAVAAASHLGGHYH
The following applies: protein: recombinant; tags: N-terminal GST; dsDNA, one strand shown. A digest of the protocol: (§1)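 Yeast served to express human transcription factors as GST fusions, which were then captured on glutathione beads and labelled with DNA barcodes. Pooled with a tag-only sample, they were incubated with 200 nmole of a 16-mer random double-stranded DNA library for 30 min at room temperature in Tris/NaCl/DTT/glycerol buffer, washed, crosslinked with 0.1% formaldehyde, ligated by proximity, amplified by PCR and sequenced. Dividing each hexamer's read frequency for a factor by its frequency for the tag-only sample gives the binding signal.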

Experiment [2] addresses ETV5 (Homo sapiens, UniProt P41161 1-510). The conditions noted are these: protein: recombinant; tags: N-terminal GST; dsDNA, one strand shown. A digest of the protocol: as §1
Experiment [3] deals with HSF1 (Homo sapiens, UniProt Q00613 1-529). The following applies: protein: recombinant; tags: N-terminal GST; chain copies: 3; dsDNA, one strand shown. A digest of the protocol:
as §1

The target of experiment [4] is T2, SPIC (Homo sapiens, UniProt Q8N5J4 1-248).
T2 sequence: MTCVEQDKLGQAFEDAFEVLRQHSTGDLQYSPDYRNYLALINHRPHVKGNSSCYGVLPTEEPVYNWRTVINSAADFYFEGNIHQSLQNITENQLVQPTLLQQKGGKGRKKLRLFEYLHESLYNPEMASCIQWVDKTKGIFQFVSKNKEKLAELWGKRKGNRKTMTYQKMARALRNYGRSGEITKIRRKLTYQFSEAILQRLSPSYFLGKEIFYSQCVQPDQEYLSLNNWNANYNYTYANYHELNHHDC
The conditions noted are these: protein: recombinant; tags: N-terminal GST; dsDNA, one strand shown. A digest of the protocol: as §1

The target of experiment [5] is ELF4 (Homo sapiens, UniProt Q99607 1-663). The conditions noted are these: protein: recombinant; tags: N-terminal GST; dsDNA, one strand shown. A digest of the protocol: as §1
Experiment [6] concerns the target T3, ELK4 (Homo sapiens, UniProt P28324-2 1-405).
T3 sequence: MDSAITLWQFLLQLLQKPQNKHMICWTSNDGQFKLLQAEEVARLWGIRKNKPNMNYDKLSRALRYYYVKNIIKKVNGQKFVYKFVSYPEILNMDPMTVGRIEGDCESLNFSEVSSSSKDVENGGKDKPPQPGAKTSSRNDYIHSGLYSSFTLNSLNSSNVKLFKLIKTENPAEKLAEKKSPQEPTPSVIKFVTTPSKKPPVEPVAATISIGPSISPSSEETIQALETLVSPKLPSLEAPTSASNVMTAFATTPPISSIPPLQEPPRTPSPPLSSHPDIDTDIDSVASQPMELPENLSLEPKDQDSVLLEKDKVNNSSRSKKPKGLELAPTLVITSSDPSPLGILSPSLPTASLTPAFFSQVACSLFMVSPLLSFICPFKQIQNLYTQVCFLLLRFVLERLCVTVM
The following applies: protein: recombinant; tags: N-terminal GST; dsDNA, one strand shown. In outline: as §1

For experiment [7], the target named is T4, ETV2 (Homo sapiens, UniProt O00321 1-342).
T4 sequence: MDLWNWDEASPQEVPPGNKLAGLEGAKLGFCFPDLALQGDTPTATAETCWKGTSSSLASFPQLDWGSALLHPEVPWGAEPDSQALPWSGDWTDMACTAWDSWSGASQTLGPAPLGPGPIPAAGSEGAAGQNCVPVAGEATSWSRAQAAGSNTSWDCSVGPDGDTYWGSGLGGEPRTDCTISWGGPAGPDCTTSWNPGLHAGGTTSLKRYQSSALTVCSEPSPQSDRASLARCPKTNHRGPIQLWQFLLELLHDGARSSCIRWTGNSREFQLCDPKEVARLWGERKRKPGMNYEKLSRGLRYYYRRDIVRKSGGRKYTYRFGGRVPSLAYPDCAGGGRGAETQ
The conditions noted are these: protein: recombinant; tags: N-terminal GST; dsDNA, one strand shown. In outline: as §1

Experiment [8] concerns the target T5, ELF3 (Homo sapiens, UniProt P78545 1-371).
T5 sequence: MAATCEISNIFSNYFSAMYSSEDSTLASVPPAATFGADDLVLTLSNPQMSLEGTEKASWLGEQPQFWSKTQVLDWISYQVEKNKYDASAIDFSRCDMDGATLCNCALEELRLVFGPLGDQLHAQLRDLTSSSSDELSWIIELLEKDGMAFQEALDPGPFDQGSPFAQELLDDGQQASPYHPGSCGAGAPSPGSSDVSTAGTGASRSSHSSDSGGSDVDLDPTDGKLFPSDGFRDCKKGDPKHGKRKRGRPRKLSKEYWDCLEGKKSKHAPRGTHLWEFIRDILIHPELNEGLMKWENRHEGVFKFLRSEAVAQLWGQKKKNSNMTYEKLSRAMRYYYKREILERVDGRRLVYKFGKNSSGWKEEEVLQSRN
The conditions noted are these: protein: recombinant; tags: N-terminal GST; dsDNA, one strand shown. In outline: as §1

The target in experiment [9] is CRX (Homo sapiens, UniProt O43186 1-299). The conditions noted are these: protein: recombinant; tags: N-terminal GST; dsDNA, one strand shown. In outline:
as §1

Experiment [10] concerns the target ETV1 (Homo sapiens, UniProt P50549 1-477). The following applies: protein: recombinant; tags: N-terminal GST; dsDNA, one strand shown. In outline: as §1
Experiment [11] has as its target T6, ERF (Homo sapiens, UniProt P50548 1-548).
T6 sequence: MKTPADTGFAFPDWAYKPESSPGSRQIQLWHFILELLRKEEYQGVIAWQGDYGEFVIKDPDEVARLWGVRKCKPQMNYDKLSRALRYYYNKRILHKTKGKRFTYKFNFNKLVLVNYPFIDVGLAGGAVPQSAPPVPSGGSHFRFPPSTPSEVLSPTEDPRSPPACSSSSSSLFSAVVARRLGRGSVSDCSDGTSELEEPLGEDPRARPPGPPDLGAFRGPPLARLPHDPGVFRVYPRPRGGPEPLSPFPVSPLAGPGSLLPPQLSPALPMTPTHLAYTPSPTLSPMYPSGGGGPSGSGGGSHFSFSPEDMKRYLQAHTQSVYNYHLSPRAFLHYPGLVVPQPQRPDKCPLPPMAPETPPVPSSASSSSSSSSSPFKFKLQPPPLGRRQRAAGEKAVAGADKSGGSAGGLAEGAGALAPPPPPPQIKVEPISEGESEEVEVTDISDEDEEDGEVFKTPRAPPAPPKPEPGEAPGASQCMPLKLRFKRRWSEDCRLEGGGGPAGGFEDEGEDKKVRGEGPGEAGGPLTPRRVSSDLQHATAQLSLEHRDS
The following applies: protein: recombinant; tags: N-terminal GST; dsDNA, one strand shown. A digest of the protocol:
as §1

Experiment [12] concerns the target T7, ETV3L (Homo sapiens, UniProt Q6ZN32 1-361).
T7 sequence: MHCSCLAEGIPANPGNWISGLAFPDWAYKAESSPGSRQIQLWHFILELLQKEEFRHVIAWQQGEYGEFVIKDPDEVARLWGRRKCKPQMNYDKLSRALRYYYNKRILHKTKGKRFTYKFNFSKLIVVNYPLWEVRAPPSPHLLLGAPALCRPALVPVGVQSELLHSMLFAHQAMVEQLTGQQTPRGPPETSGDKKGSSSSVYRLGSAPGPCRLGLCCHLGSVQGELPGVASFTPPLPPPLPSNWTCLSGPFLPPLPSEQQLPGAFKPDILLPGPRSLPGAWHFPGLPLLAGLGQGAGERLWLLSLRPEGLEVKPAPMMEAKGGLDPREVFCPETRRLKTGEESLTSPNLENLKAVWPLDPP
The following applies: protein: recombinant; tags: N-terminal GST; dsDNA, one strand shown. A digest of the protocol: as §1

Experiment [13] has as its target T8, ETS2 (Homo sapiens, UniProt P15036 1-469).
T8 sequence: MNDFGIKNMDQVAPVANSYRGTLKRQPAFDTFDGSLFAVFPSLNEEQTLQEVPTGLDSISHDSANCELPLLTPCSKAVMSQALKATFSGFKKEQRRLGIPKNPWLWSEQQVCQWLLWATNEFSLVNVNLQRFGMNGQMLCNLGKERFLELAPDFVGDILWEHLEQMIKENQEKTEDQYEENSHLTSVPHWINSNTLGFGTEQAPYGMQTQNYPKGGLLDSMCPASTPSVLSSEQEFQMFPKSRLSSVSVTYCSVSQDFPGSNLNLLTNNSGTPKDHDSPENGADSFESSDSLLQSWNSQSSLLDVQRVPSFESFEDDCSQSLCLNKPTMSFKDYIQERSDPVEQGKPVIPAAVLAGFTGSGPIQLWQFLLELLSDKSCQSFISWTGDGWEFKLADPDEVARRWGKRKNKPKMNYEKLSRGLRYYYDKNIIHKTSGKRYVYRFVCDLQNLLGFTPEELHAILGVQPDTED
The following applies: protein: recombinant; tags: N-terminal GST; dsDNA, one strand shown. In outline:
as §1

The target of experiment [14] is T9, SPDEF (Homo sapiens, UniProt O95238 1-335).
T9 sequence: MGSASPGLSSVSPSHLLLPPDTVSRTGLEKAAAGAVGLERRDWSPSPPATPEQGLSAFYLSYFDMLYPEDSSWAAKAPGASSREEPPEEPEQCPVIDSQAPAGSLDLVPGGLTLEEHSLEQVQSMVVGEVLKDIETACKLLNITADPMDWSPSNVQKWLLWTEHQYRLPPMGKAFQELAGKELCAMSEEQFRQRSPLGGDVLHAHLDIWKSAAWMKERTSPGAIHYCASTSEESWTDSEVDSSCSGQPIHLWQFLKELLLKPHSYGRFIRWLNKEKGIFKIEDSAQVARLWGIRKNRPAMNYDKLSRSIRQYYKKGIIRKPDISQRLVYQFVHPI
The following applies: protein: recombinant; tags: N-terminal GST; dsDNA, one strand shown. A digest of the protocol: as §1

In experiment [15] the target is T10, ETV7 (Homo sapiens, UniProt Q9Y603 1-341).
T10 sequence: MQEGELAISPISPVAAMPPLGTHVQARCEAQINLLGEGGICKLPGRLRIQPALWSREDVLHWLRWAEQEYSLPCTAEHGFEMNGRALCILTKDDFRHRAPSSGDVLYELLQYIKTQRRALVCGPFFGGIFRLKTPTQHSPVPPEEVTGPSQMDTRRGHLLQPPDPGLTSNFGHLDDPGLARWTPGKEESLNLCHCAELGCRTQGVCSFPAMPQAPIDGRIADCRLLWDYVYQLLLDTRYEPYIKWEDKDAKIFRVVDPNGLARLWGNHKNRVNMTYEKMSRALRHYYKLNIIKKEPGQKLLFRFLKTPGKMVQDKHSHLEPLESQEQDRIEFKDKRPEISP
The conditions noted are these: protein: recombinant; tags: N-terminal GST; dsDNA, one strand shown. A digest of the protocol:
as §1

The target in experiment [16] is T11, ELF5 (Homo sapiens, UniProt Q9UKW6-2 1-255).
T11 sequence: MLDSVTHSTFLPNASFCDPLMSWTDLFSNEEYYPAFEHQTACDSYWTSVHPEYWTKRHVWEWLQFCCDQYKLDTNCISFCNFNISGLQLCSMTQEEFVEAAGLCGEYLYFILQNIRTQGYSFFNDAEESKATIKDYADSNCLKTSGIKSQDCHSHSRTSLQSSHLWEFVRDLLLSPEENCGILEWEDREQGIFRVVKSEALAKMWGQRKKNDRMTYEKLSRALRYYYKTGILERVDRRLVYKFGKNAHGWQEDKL
The conditions noted are these: protein: recombinant; tags: N-terminal GST; dsDNA, one strand shown. A digest of the protocol:
as §1

Experiment [17] concerns the target T12, ETV3 (Homo sapiens, UniProt P41162-2 1-143).
T12 sequence: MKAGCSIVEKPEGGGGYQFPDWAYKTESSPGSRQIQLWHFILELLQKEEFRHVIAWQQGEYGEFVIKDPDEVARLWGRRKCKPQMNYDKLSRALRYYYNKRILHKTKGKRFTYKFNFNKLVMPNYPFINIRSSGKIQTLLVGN
The following applies: protein: recombinant; tags: N-terminal GST; dsDNA, one strand shown. A digest of the protocol:
as §1

Experiment [18] addresses ETV6 (Homo sapiens, UniProt P41212 1-452). The following applies: protein: recombinant; tags: N-terminal GST; dsDNA, one strand shown. In outline:
as §1

Chain of ELF4 (Q99607 whole entry): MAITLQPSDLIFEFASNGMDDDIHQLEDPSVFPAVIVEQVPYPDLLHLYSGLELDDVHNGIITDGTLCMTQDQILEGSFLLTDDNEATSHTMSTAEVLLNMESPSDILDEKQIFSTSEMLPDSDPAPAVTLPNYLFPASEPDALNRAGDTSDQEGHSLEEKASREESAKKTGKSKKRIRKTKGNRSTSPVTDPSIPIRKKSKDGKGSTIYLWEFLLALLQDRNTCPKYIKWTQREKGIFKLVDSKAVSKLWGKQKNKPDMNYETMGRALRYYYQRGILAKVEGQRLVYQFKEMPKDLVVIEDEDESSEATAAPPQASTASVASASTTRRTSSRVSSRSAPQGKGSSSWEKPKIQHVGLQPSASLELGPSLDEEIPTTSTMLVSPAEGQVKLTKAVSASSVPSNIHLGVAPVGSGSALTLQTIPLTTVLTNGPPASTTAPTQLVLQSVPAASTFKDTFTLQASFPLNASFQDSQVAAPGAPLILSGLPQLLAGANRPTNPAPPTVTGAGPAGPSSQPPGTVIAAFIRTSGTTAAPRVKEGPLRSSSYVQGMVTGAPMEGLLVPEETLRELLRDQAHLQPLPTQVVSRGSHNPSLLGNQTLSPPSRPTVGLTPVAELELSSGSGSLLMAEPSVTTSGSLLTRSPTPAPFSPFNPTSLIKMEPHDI
Chain of ETV6 (P41212 whole entry): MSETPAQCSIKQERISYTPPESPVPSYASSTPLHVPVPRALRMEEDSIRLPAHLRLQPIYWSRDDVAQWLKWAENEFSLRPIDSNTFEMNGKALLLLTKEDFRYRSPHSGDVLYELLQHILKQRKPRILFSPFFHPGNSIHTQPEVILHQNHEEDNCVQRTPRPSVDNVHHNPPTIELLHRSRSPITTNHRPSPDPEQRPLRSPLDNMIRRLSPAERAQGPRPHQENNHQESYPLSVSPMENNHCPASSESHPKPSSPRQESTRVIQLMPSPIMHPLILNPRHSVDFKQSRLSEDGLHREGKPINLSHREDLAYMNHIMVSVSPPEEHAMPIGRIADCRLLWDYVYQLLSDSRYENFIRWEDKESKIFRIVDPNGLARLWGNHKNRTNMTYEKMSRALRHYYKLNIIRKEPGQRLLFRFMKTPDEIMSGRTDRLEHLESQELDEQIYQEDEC
Chain of HSF1 (Q00613 whole entry): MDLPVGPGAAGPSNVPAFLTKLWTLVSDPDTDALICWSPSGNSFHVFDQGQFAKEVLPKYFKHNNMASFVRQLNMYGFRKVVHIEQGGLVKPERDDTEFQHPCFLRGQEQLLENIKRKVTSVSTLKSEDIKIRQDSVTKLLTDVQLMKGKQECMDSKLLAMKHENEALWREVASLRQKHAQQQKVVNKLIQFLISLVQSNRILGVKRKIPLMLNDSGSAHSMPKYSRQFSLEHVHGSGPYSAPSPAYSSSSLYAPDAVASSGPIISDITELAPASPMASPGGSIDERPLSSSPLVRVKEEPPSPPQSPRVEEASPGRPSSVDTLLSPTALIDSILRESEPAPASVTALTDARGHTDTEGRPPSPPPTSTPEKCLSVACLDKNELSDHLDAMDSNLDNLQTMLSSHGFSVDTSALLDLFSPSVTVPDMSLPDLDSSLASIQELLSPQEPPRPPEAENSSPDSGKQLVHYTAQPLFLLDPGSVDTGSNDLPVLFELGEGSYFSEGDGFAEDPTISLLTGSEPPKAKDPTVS
Chain of CRX (O43186 whole entry): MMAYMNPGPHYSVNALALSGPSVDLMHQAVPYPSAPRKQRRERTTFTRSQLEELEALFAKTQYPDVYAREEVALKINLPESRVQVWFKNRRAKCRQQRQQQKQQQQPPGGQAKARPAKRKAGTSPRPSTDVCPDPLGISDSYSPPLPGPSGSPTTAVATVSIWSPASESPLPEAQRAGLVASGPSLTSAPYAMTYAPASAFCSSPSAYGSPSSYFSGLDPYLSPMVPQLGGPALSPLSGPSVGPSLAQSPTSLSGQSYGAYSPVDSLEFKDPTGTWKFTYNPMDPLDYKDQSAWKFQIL
Chain of ETV1 (P50549 whole entry): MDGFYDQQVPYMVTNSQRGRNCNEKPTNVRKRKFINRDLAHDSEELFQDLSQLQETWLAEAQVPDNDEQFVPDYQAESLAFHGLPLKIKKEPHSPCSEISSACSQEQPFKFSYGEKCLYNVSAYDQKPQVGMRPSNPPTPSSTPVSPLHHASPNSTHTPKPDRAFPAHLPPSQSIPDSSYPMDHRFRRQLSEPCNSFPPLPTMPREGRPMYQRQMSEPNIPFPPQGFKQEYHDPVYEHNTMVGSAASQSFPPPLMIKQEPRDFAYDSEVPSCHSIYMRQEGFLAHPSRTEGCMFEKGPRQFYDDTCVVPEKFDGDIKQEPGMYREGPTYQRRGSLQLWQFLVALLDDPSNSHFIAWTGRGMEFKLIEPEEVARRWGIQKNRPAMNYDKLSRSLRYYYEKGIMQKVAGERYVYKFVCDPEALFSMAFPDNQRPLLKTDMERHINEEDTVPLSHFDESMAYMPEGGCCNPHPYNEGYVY
Chain of ETV5 (P41161 whole entry): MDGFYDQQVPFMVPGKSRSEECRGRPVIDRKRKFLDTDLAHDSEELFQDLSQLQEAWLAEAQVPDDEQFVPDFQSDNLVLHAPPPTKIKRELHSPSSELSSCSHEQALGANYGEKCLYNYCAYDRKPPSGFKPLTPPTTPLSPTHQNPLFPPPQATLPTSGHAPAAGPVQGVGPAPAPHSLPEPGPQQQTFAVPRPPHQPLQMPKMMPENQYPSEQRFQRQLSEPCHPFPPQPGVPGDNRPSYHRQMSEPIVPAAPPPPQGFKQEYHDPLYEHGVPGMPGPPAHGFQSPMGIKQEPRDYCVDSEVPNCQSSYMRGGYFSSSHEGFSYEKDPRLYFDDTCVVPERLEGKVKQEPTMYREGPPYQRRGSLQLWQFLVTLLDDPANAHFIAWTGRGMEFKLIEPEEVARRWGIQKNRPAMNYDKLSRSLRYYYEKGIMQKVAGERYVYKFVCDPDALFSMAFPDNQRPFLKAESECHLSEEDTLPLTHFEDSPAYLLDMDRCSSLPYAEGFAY

Turning to CCTTTT, the binding signal in experiment [1] was 1.68 fold enrichment (6-mer frequency, TF over GST control); in experiment [2] it was 1.56 fold enrichment (6-mer frequency, TF over GST control); in experiment [3] it was 1.37 fold enrichment (6-mer frequency, TF over GST control); in experiment [4] it was 1.83 fold enrichment (6-mer frequency, TF over GST control); in experiment [5], 1.64 fold enrichment (6-mer frequency, TF over GST control); in experiment [6] it was 1.58 fold enrichment (6-mer frequency, TF over GST control). Moreover, the binding signal in experiment [7] is 1.38 fold enrichment (6-mer frequency, TF over GST control); in [8] it was 1.68 fold enrichment (6-mer frequency, TF over GST control); in [9] it was 1.36 fold enrichment (6-mer frequency, TF over GST control); in experiment [10], 1.6 fold enrichment (6-mer frequency, TF over GST control); in experiment [11] it was 1.65 fold enrichment (6-mer frequency, TF over GST control); in [12], 1.69 fold enrichment (6-mer frequency, TF over GST control). The binding signal in [13] is 1.46 fold enrichment (6-mer frequency, TF over GST control); in experiment [14], 1.55 fold enrichment (6-mer frequency, TF over GST control); in experiment [15] it was 1.53 fold enrichment (6-mer frequency, TF over GST control); in [16], 1.61 fold enrichment (6-mer frequency, TF over GST control); in [17] it was 1.55 fold enrichment (6-mer frequency, TF over GST control); in experiment [18], 1.67 fold enrichment (6-mer frequency, TF over GST control).
